For 84 compounds, activation results are on record in PubChem BioAssay AID1346428 (National Center for Advancing Translational Sciences (NCATS), 2018).

Molecules are shown by their SMILES. The whole screen tested about 48,000 compounds, of which about 1,200 (2.5%) were called active. Inconclusive results (about 2%) are left out.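 Rule for the calls: active = activation of at least 60% and not above a set upper limit (about 1 call in 100 departs from these limits); inconclusive = activation of 40% to 60%, or above that upper limit; inactive = activation under 40%.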 The sample as a whole holds a higher share of actives than the screen did.

For this experiment, the target named is Probable G-protein coupled receptor 32 (Homo sapiens) (UniProt O75388). The experiment is described as follows: qHTS for Agonists of Human Resolvin D1 Receptor DRV1. Note: 0% is about no effect. The following applies: CHO-K1 GPR32 beta-arrestin PathHunter luminescence, 90 min; at 76.9 µM; stronger effect = higher value; zero percent set by DMSO-only wells. In outline: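 Agonism was scored by beta-Gal fragment complementation (chemiluminescent read, 1 h detection at ambient temperature) reporting beta-arrestin binding to GPR32 in engineered CHO-K1 cells. Compound treatment lasted 90 min at 37 C, normalized to a DMSO basal control.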
Sequence of Probable G-protein coupled receptor 32 (Homo sapiens) (O75388 whole entry, looked up, the tested form may be a part): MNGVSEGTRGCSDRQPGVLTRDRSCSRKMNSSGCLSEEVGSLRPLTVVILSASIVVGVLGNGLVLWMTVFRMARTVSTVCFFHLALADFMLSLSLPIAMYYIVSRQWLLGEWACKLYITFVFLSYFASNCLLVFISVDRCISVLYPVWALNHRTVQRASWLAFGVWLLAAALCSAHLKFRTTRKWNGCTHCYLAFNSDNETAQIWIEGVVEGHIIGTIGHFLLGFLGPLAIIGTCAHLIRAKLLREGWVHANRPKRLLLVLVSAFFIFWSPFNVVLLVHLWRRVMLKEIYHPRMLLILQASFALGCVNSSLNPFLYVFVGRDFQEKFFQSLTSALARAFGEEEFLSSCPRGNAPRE
`CCCCC12CN3CC(C)(CN(C1)C3c1ccc(O)c(OC)c1)C2=O` (centres undefined): the activation was -20.2% (inactive).

Turning to `CCOc1ccc(C2CC(=O)c3c([nH]c(C(=O)OCc4ccccc4)c3C)C2)cc1` (centres undefined), the activation is 49.1% (inactive).

As for `CC(C)(C)c1ccc(S(=O)(=O)Nc2ccc(O)c(Sc3nc4ccccc4s3)c2)cc1`, the activation was 2.42% (inactive).

As for `O=C(CSc1ncc(CO)n1Cc1ccc(F)cc1)NCc1ccco1`, the activation is 7.63% (inactive).

Regarding `COc1cc(CNCCSc2nnnn2C)ccc1OCc1ccc(Cl)cc1Cl`, the activation was 60% (active).

As for `COc1ccccc1N1CCN(CCCNC(=O)c2cnn(-c3ccccc3Cl)c2C2CCN(C(=O)OC(C)(C)C)CC2)CC1`, the activation is -18.9% (inactive).

For the compound `CCc1ccccc1NC(=O)N1CCN(C(=O)c2nsc3ccccc23)CC1`, the activation was -15.9% (inactive).

Regarding `Cc1nnc(SCc2cc(=O)c3cc(F)ccc3[nH]2)n1C`, the activation is -15.5% (inactive).

As for `COc1ccccc1NC(=O)Cn1cnc2ccc(S(=O)(=O)N3CCC(C)CC3)cc2c1=O`, the activation was 14.7% (inactive).

`CCN(CCCNC(=O)Cn1ncc2c3ccccc3n(C)c2c1=O)Cc1ccccc1`: the activation is -3.31% (inactive).

With `COc1ccc(C(=O)Nc2ccc(-n3nncc3-c3ccccc3)cc2)cc1OC`, the activation was -15.2% (inactive).

For the compound `Cc1ccc(NC(=O)C(Cc2ccccc2)NS(=O)(=O)c2ccc3c(c2)oc(=O)n3C)cc1C` (centres undefined), the activation is 4.78% (inactive).

As for `Oc1c(C(c2ccc(F)cc2)N2CCN(Cc3ccccc3)CC2)sc2nc(-c3ccco3)nn12` (centres undefined), the activation is 64.8% (active).

For the compound `Cc1cc2nc(-c3ccc(NC(=O)c4cc5ccccc5o4)cc3)oc2cc1C`, the activation is -3.47% (inactive).

Consider `CCCOC(=O)c1c(NC(=O)c2cc3nc(-c4ccc(OC)cc4)cc(C(F)(F)F)n3n2)sc2c1CCCC2`, for which the activation was 16% (inactive).

Take `CN(Cc1ccccc1)C(=O)c1cn(C)c2ccc(S(=O)(=O)N3CCCCC3)cc2c1=O`: the activation was 13.1% (inactive).

As to `CCC(=O)N1CCc2cc(Br)cc(S(=O)(=O)NCc3ccc(Cl)cc3)c21`, the activation is 19.3% (inactive).

For `Cc1ccccc1Cn1nc(C)c(NC(=O)c2cc(-c3ccc(F)cc3)on2)c1C`, the activation was 6.09% (inactive).

Take `CCOCCn1ccc2c(OCC(=O)NCc3ccc(C)cc3)cccc2c1=O`: the activation is -7.09% (inactive).

Regarding `CCn1cc(CCC(=O)NCc2ccc(F)cc2)c2ccccc21`, the activation is -18.2% (inactive).

In the case of `COc1ccccc1CNc1nccn(-c2ccc(F)cc2)c1=O`, the activation is 30.2% (inactive).

As for `COc1ccccc1-c1cc2nc(C)c(CCC(=O)O)c(C)n2n1`, the activation is -0.841% (inactive).

Regarding `Cc1ccccc1C(=O)Nc1nnc(S(=O)(=O)N(C)c2ccc(Cl)cc2)s1`, the activation was 8.7% (inactive).

On to `O=C(CN1c2ccccc2S(=O)(=O)c2ccccc21)Nc1cccc(C(F)(F)F)c1`, for which the activation is 1.8% (inactive).

As to `CCCCCCc1ccc(O)cc1O`, the activation was 89.2% (active).

As to `COc1ccc(-c2c(C)c3ccc(O)c(CN4CCCC4)c3oc2=O)cc1OC`, the activation was -5.21% (inactive).

Turning to `Cc1ccccc1OCC(=O)Nc1nnc(S(=O)(=O)N2CCCC2)s1`, the activation was 5.36% (inactive).

With `Cc1cccc(NC(=O)Cn2nc(-c3ccc(Cl)cc3)c3ccccc3c2=O)c1`, the activation is -2.07% (inactive).

As to `COC(=O)c1cc(S(=O)(=O)N2CCN(c3cc(Cl)ccc3C)CC2)c[nH]1`, the activation was 13.7% (inactive).

As for `CC(C)c1ccc(NC(=O)c2ccc3c(O)c(S(=O)(=O)c4ccccc4)c(=O)[nH]c3c2)cc1`, the activation was -0.853% (inactive).

For `CCn1cc(C(=O)NCc2ccc(C)cc2)c(=O)c2cc(S(=O)(=O)N3CCc4ccccc4C3)ccc21`, the activation is 70.1% (active).

Consider `CCOc1ccc(-c2n[nH]c3c2C(c2ccccc2OC)N(c2ccc(Br)cc2)C3=O)cc1` (centres undefined), for which the activation is -5.97% (inactive).

In the case of `Cn1c(=O)n(C)c2cc(NS(=O)(=O)c3ccc(F)cc3)ccc21`, the activation is 7.69% (inactive).

Regarding `COc1ccc2cc(-c3nc(Cl)c4c5c(sc4n3)CC(C)CC5)c(=O)oc2c1` (centres undefined), the activation is -14.3% (inactive).

On to `Cc1cc(F)ccc1NC1(c2ccccc2)C(=O)c2ccccc2C1=O`, for which the activation is -74.1% (inactive).

`COc1cccc(NC(=O)c2csnn2)c1`: the activation is 10.9% (inactive).

Consider `Cc1cccc(-n2ncc(C(=O)N3CCc4ccccc4C3)c2C2CCN(C(=O)OC(C)(C)C)CC2)c1`, for which the activation was -17.8% (inactive).

Regarding `CN(CC(=O)Nc1cccc(C(F)(F)F)c1)S(=O)(=O)c1cccs1`, the activation was 67.5% (active).

For the compound `CCc1cccc(CC)c1NC(=O)Cn1c(=O)c(-c2cc(C)ccc2NC(C)=O)nc2ccccc21`, the activation is -6.44% (inactive).

Consider `Cc1oc2ccc(O)c(CN3CCCCC3)c2c1C(=O)Nc1cccc(C(F)(F)F)c1`, for which the activation was 106% (active).

On to `O=C(NCCc1ccccc1)c1ccc2c(c1)N(Cc1ccc(F)cc1)C(=O)c1ccccc1S2(=O)=O`, for which the activation is -31.8% (inactive).

As to `CC(C)c1ccc(S(=O)(=O)Nc2ccc(O)c(Sc3nc4ccccc4s3)c2)cc1`, the activation was 70.6% (active).

As for `Cc1csc2nc(COc3ccc(NC(=O)COc4ccccc4)cc3)cc(=O)n12`, the activation is 63.9% (active).

Regarding `O=c1c2ccccc2n(Cc2cccc(Cl)c2)c(=O)n1Cc1ccccc1`, the activation was -10.4% (inactive).

Regarding `COc1ccc(CNC(=O)CCc2c(C)nn(-c3ccc(N4CCCC4)nn3)c2C)cc1`, the activation was -8.15% (inactive).

In the case of `CC1=C(c2ccc(C)cc2)S(=O)(=O)NC1=NCCCN1CCN(c2cc(C)ccc2C)CC1`, the activation is 84.3% (active).

For `CC(C)(C)c1ccc(S(=O)(=O)N2CCN(C(=O)c3cc(-c4ccc(Br)cc4)n[nH]3)CC2)cc1`, the activation is -6.87% (inactive).

`COc1cccc(CNC(=O)Cn2ncn3c(cc4ccccc43)c2=O)c1`: the activation is -1.19% (inactive).

In the case of `COC(=O)c1ccc(Cn2c(SCC(=O)N(C)c3ccccc3)nc3ccccc32)cc1`, the activation was -14.8% (inactive).

For the compound `CCC(=O)N1CCc2cc(S(=O)(=O)NC(Cc3ccccc3)C(=O)NCc3ccc(C)cc3)ccc21` (centres undefined), the activation is -14.4% (inactive).

`CCC(=O)N1CCc2cc(S(=O)(=O)NC(CC(C)C)C(=O)NCCc3cccc(C)c3)ccc21` (centres undefined): the activation is 64.6% (active).

Consider `Cc1ccc(NC(=O)c2ccc(CN3CC(=O)N4CCCCC4C3=O)cc2)c(Cl)c1` (centres undefined), for which the activation was -8.29% (inactive).

Consider `Cc1cccc(Nc2cc(C)nc(-n3nc(C)cc3C)n2)c1`, for which the activation is -20.8% (inactive).

Regarding `COc1cccc(NC(=O)CSc2cc(=O)n(C)c3ccc(Cl)cc23)c1`, the activation was 66.2% (active).

For the compound `Cc1ccc(OCC(=O)Nc2ccc(OCc3cc(=O)n4c(C)csc4n3)cc2)cc1C`, the activation was -16.1% (inactive).

Turning to `CCOc1cccc(C(=O)Nc2nnc(S(=O)(=O)N(C)c3ccc(C)cc3)s2)c1`, the activation is 63.1% (active).

With `COc1ccc(C)cc1Nc1nc2ccccc2c2nnc(C)n12`, the activation was 9.83% (inactive).

Regarding `Brc1cccc(-c2nnn3c2nc(NC2CCCCC2)c2ccccc23)c1`, the activation is -7% (inactive).

Take `CSc1ccc(CCNC(=O)c2cnn(-c3ccccc3)c2-n2cccc2)cc1`: the activation was -2.99% (inactive).

In the case of `CCC(C(=O)OCCN(CC)CC)c1ccccc1` (centres undefined), the activation was 1.87% (inactive).

In the case of `CCOC(=O)c1c(C)[nH]c(CCC(=O)NCCCN2CCN(c3cccc(Cl)c3)CC2)c1C`, the activation is 3.48% (inactive).

Regarding `CCOC(=O)N1CCc2c(sc3c2c(=O)n(-c2ccc(CC)cc2)c(=O)n3C)C1`, the activation was -6.72% (inactive).

Regarding `CC(=O)c1ccc(S(=O)(=O)N2CCC(Oc3ccc(-n4cnnn4)cc3)CC2)cc1`, the activation was -8.41% (inactive).

Turning to `Cc1c(C)n(Cc2ccc(Cl)cc2)c2ccc(C(=O)N3CCN(c4ccccc4F)CC3)cc12`, the activation was -26.9% (inactive).

For `Cc1cc(C)cc(OC(C)C(=O)Nc2nc3c(s2)CCCC3)c1` (centres undefined), the activation was -14.5% (inactive).

Regarding `Cc1ccc(Cl)cc1N(C)C(=O)C1CCCN(c2ncnc3onc(-c4ccc(F)cc4)c23)C1` (centres undefined), the activation was -22% (inactive).

With `CC1CCCN(Cc2c(O)ccc3c(=O)c(Oc4ccc(C(C)(C)C)cc4)c(C(F)(F)F)oc23)C1` (centres undefined), the activation is 64.7% (active).

Consider `CN1CCC[C@@H]1CCO[C@](C)(c1ccccc1)c1ccc(Cl)cc1`, for which the activation was 68.2% (active).

In the case of `Cc1c(NC(=O)Nc2ccc(F)c(Cl)c2)c(=O)n(-c2ccccc2)n1C`, the activation is -8.62% (inactive).

Consider `O=C(OCc1ccccc1)c1ccc(O)cc1`, for which the activation is 68.1% (active).

For `Cc1ccc(Cl)cc1NC(=O)/C(C#N)=C\c1cn(Cc2ccc(F)cc2)c2ccccc12`, the activation was 7.85% (inactive).

Take `CCCS(=O)(=O)N1CCC(n2c(C(F)(F)F)nc3cccnc32)CC1`: the activation was -3.95% (inactive).

`COc1cccc(CNC(=O)c2cc(=O)[nH]c3ccc(S(=O)(=O)N4CCCCC4)cc23)c1`: the activation is -3.54% (inactive).

As for `CCn1cc(C(=O)OCC(=O)Nc2cc(C)cc(C)c2)c(=O)c2ccc(C)nc21`, the activation is 20.2% (inactive).

Consider `CCc1nc2ccc(C(=O)N3CCN(c4cccc(Cl)c4)CC3)cc2nc1CC`, for which the activation was -29.3% (inactive).

Consider `Cc1cc(F)ccc1NS(=O)(=O)c1ccc(-n2cccn2)cc1`, for which the activation was 106% (active).

As to `COc1ccc2c(c1)c(N1CCCC1=O)c(C(=O)Nc1ccc(OC)c(Cl)c1)n2C`, the activation is 3.27% (inactive).

As for `Cc1oc2ccc(O)c(CN3CCOCC3)c2c1C(=O)Nc1cccc(Cl)c1C`, the activation was 18.4% (inactive).

Take `COc1ccc(NC(=O)CSc2nc3ccccc3n2CC(=O)N2CCCCC2C)cc1` (centres undefined): the activation is -15.6% (inactive).

For the compound `O=C(Nc1ccc(O)c(-c2nc3ccccc3o2)c1)c1ccc(-c2cccc(Cl)c2)o1`, the activation was 10.7% (inactive).

Regarding `O=C(NC1CC(=O)N(c2ccc(F)cc2)C1)C1CCCCC1` (centres undefined), the activation is -2.56% (inactive).

In the case of `COc1ccc(-c2cc(C(=O)NCc3cc(OC)c(OC)c(OC)c3)[nH]n2)cc1`, the activation is -1.24% (inactive).

Take `COC(=O)c1c(NC(=O)CCCOc2ccccc2)sc2c1CCC(C)C2` (centres undefined): the activation is 7.01% (inactive).

Regarding `COc1ccc(OCCCn2c(C3CC(=O)N(c4ccc(F)cc4)C3)nc3ccccc32)cc1` (centres undefined), the activation was 1.68% (inactive).
